Assay [1] can be described thus: BSK_3C_VCAM1: BioMAP Diversity Plus: 3C Assay for Vascular cell adhesion molecule 1 (VCAM1) Biomarker Activity (AID 2282999; active = hit-call score of the fitted dose curve at least 0.9, where 1 is the maximum; inactive = score below 0.9). The settings on record: BioMAP 3C HUVEC, VCAM1 ELISA, cytokine-stimulated; actives raise or lower the signal. A digest of the protocol:
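Activity fitted in both directions relative to DMSO, with ELISA measurement of the surface marker on primary HUVEC (3C) at 24 h post-treatment; parallel SRB staining (0.1% SRB, TCA-fixed, 560 nm) flagged overt cytotoxicity.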

Assay [2] can be described thus: BSK_4H_Eotaxin3: BioMAP Diversity Plus: 4H Assay for Eotaxin 3 Biomarker Activity (AID 2283000; active = hit-call score of the fitted dose curve at least 0.9, where 1 is the maximum; inactive = score below 0.9;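 as to outcome: CCL26 protein level quantified by ELISA in parallel with SRB cytotoxicity check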). Conditions: primary human endothelial cells (HUVEC); actives raise or lower the signal. The gist of the method:
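Endothelial primary cells (human umbilical vein) exposed to compound for 24 h. ELISA detection of Eotaxin-3.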

The target of assay [3] is human Peroxisome Proliferator-activated Receptor alpha (PPARa), PPARA (gene 5465) (UniProt Q07869). As to the kind of experiment: ATG_PPARa_TRANS: Attagene TRANS-FACTORIAL HepG2 Assay for human Peroxisome Proliferator-activated Receptor alpha (PPARa) (AID 2283001). A digest of the protocol:
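Transfected HepG2 cells treated with test chemical for 24 h. RNA isolated, reverse-transcribed with oligo(dT), PCR-amplified, FAM-labelled and HpaI-digested. Fragments sized by capillary electrophoresis; gain-of-signal fit relative to DMSO.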

Assay [4] deals with human Peroxisome Proliferator-activated Receptor delta (PPARd), PPARD (gene 5467) (UniProt Q03181). As to the kind of experiment: ATG_PPARd_TRANS: Attagene TRANS-FACTORIAL HepG2 Assay for human Peroxisome Proliferator-activated Receptor delta (PPARd) (AID 2283002). The gist of the method: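 Transient HepG2 transfection (multiple GAL4-UAS RTUs, chimeric receptor-Gal4); 24 h dosing; total RNA → oligo(dT) RT → PCR → 6-FAM primer extension → HpaI cut → CE. Positive direction vs DMSO.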
Chain of human Peroxisome Proliferator-activated Receptor delta (PPARd), PPARD (gene 5467) (Q03181 whole entry, looked up, the tested form may be a part): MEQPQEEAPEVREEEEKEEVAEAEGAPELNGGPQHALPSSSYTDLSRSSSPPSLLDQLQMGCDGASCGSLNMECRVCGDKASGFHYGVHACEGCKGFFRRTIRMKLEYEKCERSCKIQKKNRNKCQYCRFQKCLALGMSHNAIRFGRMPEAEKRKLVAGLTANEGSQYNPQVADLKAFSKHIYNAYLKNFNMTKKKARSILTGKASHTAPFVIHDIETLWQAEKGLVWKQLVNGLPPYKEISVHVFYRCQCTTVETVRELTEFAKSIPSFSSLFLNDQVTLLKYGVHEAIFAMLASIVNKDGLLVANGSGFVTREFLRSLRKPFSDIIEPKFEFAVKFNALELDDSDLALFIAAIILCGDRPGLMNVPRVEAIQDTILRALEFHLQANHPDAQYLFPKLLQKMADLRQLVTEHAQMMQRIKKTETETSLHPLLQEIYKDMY

Read-out in assay [5]: Intercellular Adhesion Molecule 1 (ICAM1), ICAM1 (gene 3383)
As to the kind of experiment: BSK_3C_ICAM1: BioMAP Diversity Plus: 3C Assay for Intercellular Adhesion Molecule 1 (ICAM1) Biomarker Activity (AID 2283003; active = hit-call score of the fitted dose curve at least 0.9, where 1 is the maximum; inactive = score below 0.9). Conditions: primary human endothelial cells (HUVEC); actives raise or lower the signal. A digest of the protocol: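 Using DMSO as baseline, bidirectional curve fitting was applied to ICAM-1 ELISA signals from HUVEC in the 3C system, measured 24 h after compound addition.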

Assay [6] can be described thus: BSK_3C_Proliferation: Cell Proliferation Assessment in the BioMAP Diversity Plus: 3C Assay (AID 2283006; active = hit-call score of the fitted dose curve at least 0.9, where 1 is the maximum; inactive = score below 0.9;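 as to AC50: potency may reflect either rise or fall in cell number versus DMSO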). The settings on record: primary human endothelial cells (HUVEC). The gist of the method:
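Measured here: sulforhodamine B (0.1%) staining of TCA-fixed sub-confluent umbilical vein endothelial cultures 48 h post-dosing, absorbance 560 nm. DMSO served as negative control and baseline; both signal gain and loss were modelled.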

Assay [7] has as its target Peroxisome proliferator-activated receptor gamma (Homo sapiens) (UniProt P37231). As to the kind of experiment: ATG_PPARg_TRANS: Attagene TRANS-FACTORIAL HepG2 Assay for human Peroxisome Proliferator-activated Receptor-gamma (PPARg) (AID 2283007). A digest of the protocol: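 Chimeric NR-Gal4 transactivation is measured in transiently transfected HepG2 cells by reporter mRNA induction at 24 h. Detection uses RT-PCR with fluorescent labelling and capillary electrophoresis; DMSO defines baseline.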

Assay [8] deals with Nuclear receptor subfamily 1 group I member 2 (Homo sapiens) (UniProt O75469). As to the kind of experiment: ATG_PXR_TRANS: Attagene TRANS-FACTORIAL HepG2 Assay for human Pregnane X Receptor (PXR) (AID 2283008). The gist of the method: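 Multiplexed TRANS reporter panel in HepG2; this component tracks PXR-Gal4-driven reporter mRNA after 24 h dosing, measured by RT-PCR with capillary electrophoresis fluorescence, fitted against DMSO.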
Chain of Nuclear receptor subfamily 1 group I member 2 (Homo sapiens) (O75469 whole entry, looked up, the tested form may be a part): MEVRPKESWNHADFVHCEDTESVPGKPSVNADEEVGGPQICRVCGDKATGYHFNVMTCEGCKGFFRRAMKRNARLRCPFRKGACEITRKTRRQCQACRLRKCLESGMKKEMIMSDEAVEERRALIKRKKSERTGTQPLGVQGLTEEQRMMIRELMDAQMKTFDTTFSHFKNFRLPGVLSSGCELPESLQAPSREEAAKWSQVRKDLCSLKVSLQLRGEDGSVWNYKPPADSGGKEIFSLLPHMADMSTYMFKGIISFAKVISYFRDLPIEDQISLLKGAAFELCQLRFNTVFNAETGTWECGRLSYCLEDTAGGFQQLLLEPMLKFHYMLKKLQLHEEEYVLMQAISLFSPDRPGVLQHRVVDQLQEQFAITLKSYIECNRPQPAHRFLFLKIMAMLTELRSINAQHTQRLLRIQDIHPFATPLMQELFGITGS

Assay [9] addresses Retinoic acid receptor RXR-alpha (Homo sapiens) (UniProt P19793). As to the kind of experiment: ATG_RXRa_TRANS: Attagene TRANS-FACTORIAL HepG2 Assay for human Retinoid X Receptor alpha (RXRa) (AID 2283012). The gist of the method:
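Chimeric NR-GAL4 trans-activation in HepG2, 24 h treatment; reporter transcripts quantified by fluorescence on capillary electrophoresis, analysed for upward change from DMSO.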

Assay [10] has as its target human Retinoid X Receptor beta (RXRb), RXRB (gene 6257) (UniProt P28702). As to the kind of experiment: ATG_RXRb_TRANS: Attagene TRANS-FACTORIAL HepG2 Assay for human Retinoid X Receptor beta (RXRb) (AID 2283013). A digest of the protocol: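 After a 24 h incubation with test chemical, transfected HepG2 cells carrying NR-Gal4 fusions and GAL4-UAS reporter transcription units yield RNA whose reporter cDNA is FAM-labelled, HpaI-cut and sized by capillary electrophoresis; increases over DMSO are scored.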

For assay [11], the target named is human Thyroid Receptor alpha (THRa1), THRA (gene 7067) (UniProt P10827). As to the kind of experiment: ATG_THRa1_TRANS: Attagene TRANS-FACTORIAL HepG2 Assay for human Thyroid Receptor alpha (THRa1) (AID 2283014). A digest of the protocol:
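First, HepG2 cells receive multiple GAL4-UAS reporter units and the chimeric receptor. They are then dosed for 24 h, after which RNA is reverse-transcribed, amplified, labelled, HpaI-cut and sized by capillary electrophoresis; gain relative to DMSO is scored.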

Read-out in assay [12]: E-selectin (Homo sapiens) (UniProt P16581)
As to the kind of experiment: BSK_3C_Eselectin: BioMAP Diversity Plus: 3C Assay for Eselectin Biomarker Activity (AID 2283015; active = hit-call score of the fitted dose curve at least 0.9, where 1 is the maximum; inactive = score below 0.9;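 also: cell surface E-selectin protein quantified by ELISA 24 h after dosing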). Conditions: primary human endothelial cells (HUVEC); actives raise or lower the signal. The gist of the method:
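Human vascular endothelium from umbilical vein is exposed to test chemicals for 24 h. E-selectin levels are read by ELISA and compared with DMSO controls.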

Read-out in assay [13]: Interleukin-1 alpha (IL1a), IL1A (gene 3552)
As to the kind of experiment: BSK_BE3C_IL1a: BioMAP Diversity Plus: BE3C Assay for Interleukin-1 alpha (IL1a) Biomarker Activity (AID 2283016; active = hit-call score of the fitted dose curve at least 0.9, where 1 is the maximum; inactive = score below 0.9). The settings on record: primary human bronchial epithelial cells; actives raise or lower the signal. The gist of the method: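 Measured in human lung primary bronchial epithelial cells: IL-1a by ELISA at 24 h after dosing, with bidirectional fitting against DMSO.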

Read-out in assay [14]: Monocyte Chemoattractant Protein-1 (MCP1), CCL2 (gene 6347)
As to the kind of experiment: BSK_4H_MCP1: BioMAP Diversity Plus: 4H Assay for Monocyte Chemoattractant Protein-1 (MCP1) Biomarker Activity (AID 2283018; active = hit-call score of the fitted dose curve at least 0.9, where 1 is the maximum; inactive = score below 0.9). The settings on record: primary human endothelial cells (HUVEC); actives raise or lower the signal. A digest of the protocol: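 Primary human umbilical vein endothelium is exposed to chemical for 24 h before MCP-1 is assayed by ELISA. Concentration-response fitted bidirectionally relative to DMSO.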

For assay [15], the target named is human Retinoic Acid Receptor beta (RARb), RARB (gene 5915) (UniProt P10826). As to the kind of experiment: ATG_RARb_TRANS: Attagene TRANS-FACTORIAL HepG2 Assay for human Retinoic Acid Receptor beta (AID 2283004). The gist of the method:
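HepG2, transient MRTU transfection, NR–Gal4 chimera, 24 h treatment; RT-PCR plus CE fluorescence detection of reporter mRNA; gain of signal vs DMSO.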

Assay [16] addresses human Retinoic Acid Receptor gamma (RARg), RARG (gene 5916) (UniProt P13631). As to the kind of experiment: ATG_RARg_TRANS: Attagene TRANS-FACTORIAL HepG2 Assay for human Retinoic Acid Receptor gamma (RARg) (AID 2283009). The gist of the method:
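Gain-of-signal relative to DMSO is reported from fluorescent capillary electrophoresis of RT-PCR reporter products. These came from HepG2 cells expressing transfected RARg-GAL4 chimeras with UAS reporters, harvested 24 h after dosing.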

Assay [17] has as its target human RAR-related Orphan Receptor beta (RORb), RORB (gene 6096) (UniProt Q92753). As to the kind of experiment: ATG_RORb_TRANS: Attagene TRANS-FACTORIAL HepG2 Assay for human RAR-related Orphan Receptor beta (RORb) (AID 2283010). A digest of the protocol:
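Multiplexed transcription-factor reporter assay: HepG2 cells transiently carrying NR-Gal4/GAL4-UAS constructs, 24 h treatment, mRNA quantified by RT-PCR plus capillary electrophoresis fluorescence; activity scored as induction over DMSO.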

Assay [18] deals with human RAR-related Orphan Receptor gamma (RORg), RORC (gene 6097) (UniProt P51449). As to the kind of experiment: ATG_RORg_TRANS: Attagene TRANS-FACTORIAL HepG2 Assay for human RAR-related Orphan Receptor gamma (RORg) (AID 2283011). The gist of the method: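 Activity is scored as increase in GAL4-UAS reporter mRNA over DMSO, detected by fluorescent RT-PCR and capillary electrophoresis in HepG2 cells transiently expressing a RORg-Gal4 chimera, 24 h after dosing.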
Chain of human RAR-related Orphan Receptor gamma (RORg), RORC (gene 6097) (P51449 whole entry, looked up, the tested form may be a part): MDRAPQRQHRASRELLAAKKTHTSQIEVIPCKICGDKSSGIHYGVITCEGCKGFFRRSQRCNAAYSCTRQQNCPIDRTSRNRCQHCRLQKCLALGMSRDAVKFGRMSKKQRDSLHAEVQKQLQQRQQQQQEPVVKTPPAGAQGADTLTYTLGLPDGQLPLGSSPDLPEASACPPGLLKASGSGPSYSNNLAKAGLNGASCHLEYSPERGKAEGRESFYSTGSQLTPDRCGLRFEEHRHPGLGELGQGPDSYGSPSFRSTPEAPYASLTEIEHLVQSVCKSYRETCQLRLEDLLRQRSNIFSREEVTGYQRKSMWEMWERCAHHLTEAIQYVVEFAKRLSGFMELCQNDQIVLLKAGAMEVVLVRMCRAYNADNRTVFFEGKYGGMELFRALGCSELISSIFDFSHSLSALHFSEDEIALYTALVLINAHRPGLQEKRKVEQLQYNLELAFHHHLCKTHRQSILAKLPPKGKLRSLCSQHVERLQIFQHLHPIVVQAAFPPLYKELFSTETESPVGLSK

Assay [19] deals with Retinoic acid receptor alpha (Homo sapiens) (UniProt P10276). As to the kind of experiment: ATG_RARa_TRANS: Attagene TRANS-FACTORIAL HepG2 Assay for human Retinoic Acid Receptor alpha (RARa) (AID 2283005).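 Also: potency for increased reporter signal meaning RARa activation over DMSO.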 A digest of the protocol:
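Reporter transcripts, measured by RT-PCR with fluorescent labeling and capillary electrophoresis after 24 h dosing, reflect activity of an exogenous human RARa–GAL4 fusion in transiently transfected HepG2. Fitted for increase relative to DMSO.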

Usually AC50 stands for the concentration at which the activity in the assay is half-maximal.

Inconclusive results are not listed. The source made the active and inactive calls. The calls were made as follows, unless noted: active = hit-call score of the fitted dose curve at least 0.9, where 1 is the maximum; inconclusive = response in the unintended direction; inactive = score below 0.9.

Chain of human Thyroid Receptor alpha (THRa1), THRA (gene 7067) (P10827 whole entry, looked up, the tested form may be a part): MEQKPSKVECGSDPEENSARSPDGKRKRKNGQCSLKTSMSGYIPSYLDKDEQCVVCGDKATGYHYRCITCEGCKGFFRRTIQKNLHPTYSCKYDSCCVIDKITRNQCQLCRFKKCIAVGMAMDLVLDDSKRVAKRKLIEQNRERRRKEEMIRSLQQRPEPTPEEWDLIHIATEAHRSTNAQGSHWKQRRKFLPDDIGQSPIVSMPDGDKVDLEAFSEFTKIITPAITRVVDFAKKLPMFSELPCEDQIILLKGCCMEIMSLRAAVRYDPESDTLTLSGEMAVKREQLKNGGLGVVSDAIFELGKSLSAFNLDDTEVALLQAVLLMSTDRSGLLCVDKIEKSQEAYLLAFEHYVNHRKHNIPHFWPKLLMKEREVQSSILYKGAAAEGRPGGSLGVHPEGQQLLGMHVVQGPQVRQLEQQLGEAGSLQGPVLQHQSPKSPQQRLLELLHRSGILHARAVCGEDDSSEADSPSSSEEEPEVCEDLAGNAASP
Chain of human Retinoid X Receptor beta (RXRb), RXRB (gene 6257) (P28702 whole entry, looked up, the tested form may be a part): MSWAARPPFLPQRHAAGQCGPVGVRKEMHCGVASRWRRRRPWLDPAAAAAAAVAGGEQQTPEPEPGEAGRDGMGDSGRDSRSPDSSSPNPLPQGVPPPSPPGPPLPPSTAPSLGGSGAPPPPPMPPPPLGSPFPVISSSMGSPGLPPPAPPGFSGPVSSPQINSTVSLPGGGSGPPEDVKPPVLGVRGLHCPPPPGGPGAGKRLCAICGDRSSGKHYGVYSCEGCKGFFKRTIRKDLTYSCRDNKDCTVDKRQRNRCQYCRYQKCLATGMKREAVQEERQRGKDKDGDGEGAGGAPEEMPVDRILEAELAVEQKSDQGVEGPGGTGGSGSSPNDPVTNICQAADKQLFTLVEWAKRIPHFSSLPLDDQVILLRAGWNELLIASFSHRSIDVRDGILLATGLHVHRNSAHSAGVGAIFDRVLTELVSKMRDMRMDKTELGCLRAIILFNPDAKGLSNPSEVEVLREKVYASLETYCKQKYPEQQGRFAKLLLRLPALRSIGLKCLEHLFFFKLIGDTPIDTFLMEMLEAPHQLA
Chain of human Retinoic Acid Receptor gamma (RARg), RARG (gene 5916) (P13631 whole entry, looked up, the tested form may be a part): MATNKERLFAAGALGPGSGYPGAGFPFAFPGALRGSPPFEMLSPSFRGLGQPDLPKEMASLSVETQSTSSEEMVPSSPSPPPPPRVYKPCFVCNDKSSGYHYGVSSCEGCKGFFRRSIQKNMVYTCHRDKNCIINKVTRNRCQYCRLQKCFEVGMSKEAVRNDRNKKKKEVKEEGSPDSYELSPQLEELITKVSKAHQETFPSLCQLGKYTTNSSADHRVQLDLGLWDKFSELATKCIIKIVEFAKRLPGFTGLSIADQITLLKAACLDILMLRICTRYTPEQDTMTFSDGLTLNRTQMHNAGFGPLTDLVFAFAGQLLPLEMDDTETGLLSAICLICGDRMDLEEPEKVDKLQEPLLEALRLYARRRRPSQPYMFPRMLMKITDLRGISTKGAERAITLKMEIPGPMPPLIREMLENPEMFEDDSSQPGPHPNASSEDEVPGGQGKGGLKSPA
Chain of E-selectin (Homo sapiens) (P16581 whole entry, looked up): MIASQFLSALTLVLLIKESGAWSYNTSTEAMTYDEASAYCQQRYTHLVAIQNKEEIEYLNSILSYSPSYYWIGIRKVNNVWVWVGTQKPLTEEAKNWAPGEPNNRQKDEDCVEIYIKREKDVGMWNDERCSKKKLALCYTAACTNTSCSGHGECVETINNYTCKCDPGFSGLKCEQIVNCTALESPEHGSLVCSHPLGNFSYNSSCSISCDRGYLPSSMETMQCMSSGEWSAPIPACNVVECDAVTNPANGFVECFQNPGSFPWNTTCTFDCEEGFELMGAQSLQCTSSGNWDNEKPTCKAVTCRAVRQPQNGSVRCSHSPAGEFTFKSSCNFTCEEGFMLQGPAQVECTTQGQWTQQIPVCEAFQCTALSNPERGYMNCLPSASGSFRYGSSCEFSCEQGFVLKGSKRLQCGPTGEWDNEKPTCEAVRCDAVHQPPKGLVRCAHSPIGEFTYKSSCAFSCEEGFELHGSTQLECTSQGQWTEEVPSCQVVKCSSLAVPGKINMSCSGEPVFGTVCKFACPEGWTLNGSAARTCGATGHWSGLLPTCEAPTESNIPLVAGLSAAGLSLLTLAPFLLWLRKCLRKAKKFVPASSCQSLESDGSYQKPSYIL
Chain of Peroxisome proliferator-activated receptor gamma (Homo sapiens) (P37231 whole entry, looked up, the tested form may be a part): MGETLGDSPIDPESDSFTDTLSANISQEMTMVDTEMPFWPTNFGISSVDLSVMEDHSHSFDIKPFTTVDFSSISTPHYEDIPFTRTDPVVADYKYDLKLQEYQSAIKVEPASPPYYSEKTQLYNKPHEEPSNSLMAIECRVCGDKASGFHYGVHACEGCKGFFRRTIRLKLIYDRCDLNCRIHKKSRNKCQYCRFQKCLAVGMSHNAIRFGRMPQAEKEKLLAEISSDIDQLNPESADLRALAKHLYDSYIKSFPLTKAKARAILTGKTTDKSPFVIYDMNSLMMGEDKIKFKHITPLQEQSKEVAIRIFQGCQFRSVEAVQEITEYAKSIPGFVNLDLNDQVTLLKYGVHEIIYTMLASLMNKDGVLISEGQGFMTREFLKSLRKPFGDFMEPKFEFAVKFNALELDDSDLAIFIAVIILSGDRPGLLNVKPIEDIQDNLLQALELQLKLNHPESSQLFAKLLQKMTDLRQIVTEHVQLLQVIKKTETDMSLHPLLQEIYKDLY
Chain of Retinoic acid receptor RXR-alpha (Homo sapiens) (P19793 whole entry, looked up, the tested form may be a part): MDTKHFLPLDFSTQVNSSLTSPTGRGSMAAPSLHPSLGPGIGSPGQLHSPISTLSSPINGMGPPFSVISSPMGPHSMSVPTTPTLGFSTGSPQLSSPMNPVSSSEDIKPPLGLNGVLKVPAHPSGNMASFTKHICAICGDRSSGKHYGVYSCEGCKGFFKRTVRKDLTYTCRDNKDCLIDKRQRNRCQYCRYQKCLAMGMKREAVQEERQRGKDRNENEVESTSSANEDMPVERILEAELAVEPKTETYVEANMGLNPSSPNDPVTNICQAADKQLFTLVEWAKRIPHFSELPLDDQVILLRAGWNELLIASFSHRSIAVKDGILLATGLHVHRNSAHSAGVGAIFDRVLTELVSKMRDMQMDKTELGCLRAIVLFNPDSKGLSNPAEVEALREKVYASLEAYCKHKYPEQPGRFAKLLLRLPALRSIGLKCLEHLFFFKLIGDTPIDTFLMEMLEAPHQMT
Chain of human RAR-related Orphan Receptor beta (RORb), RORB (gene 6096) (Q92753 whole entry, looked up, the tested form may be a part): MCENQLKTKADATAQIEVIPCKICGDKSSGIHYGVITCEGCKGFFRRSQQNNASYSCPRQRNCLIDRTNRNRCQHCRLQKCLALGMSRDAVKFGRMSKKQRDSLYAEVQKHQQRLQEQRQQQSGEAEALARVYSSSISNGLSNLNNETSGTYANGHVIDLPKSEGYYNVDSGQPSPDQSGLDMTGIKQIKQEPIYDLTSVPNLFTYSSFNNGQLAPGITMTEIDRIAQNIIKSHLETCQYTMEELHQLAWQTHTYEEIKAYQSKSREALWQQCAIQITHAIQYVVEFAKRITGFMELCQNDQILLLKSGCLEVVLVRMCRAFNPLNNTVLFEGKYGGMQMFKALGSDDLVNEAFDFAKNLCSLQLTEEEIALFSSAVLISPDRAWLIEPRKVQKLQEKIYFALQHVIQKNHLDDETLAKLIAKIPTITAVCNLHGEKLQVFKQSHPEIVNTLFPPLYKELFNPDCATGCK

As for `N#Cc1c(Cl)cccc1Cl`, the outcome in assay [1], in assay [2], in assay [3], in [4], in [5] and in [6] was inactive. Further, the call in [7], in [9], in assay [10], in assay [11], in [12] and in [13] was inactive. Moreover, in assay [14], the outcome was inactive. Further, in assay [8], the concentration at half-maximal activity (AC50) is 72.3 µM (active).
Consider `CSC(=O)c1c(C(F)F)nc(C(F)(F)F)c(C(=O)SC)c1CC(C)C`, for which the outcome in assay [1], in assay [2], in assay [4], in assay [5], in assay [15] and in assay [16] was inactive. Besides, the compound was classed as inactive in assay [17], in [18], in [9], in assay [12] and in assay [13]. For the same compound, the half-maximal activity concentration (AC50) in assay [6] was 15.7 µM (active); in assay [7] it was 10.9 µM (active); in [8], 1.66 µM (active); in [10], 15.1 µM (active); in assay [14], 20 µM (active).
As for `COC(=O)N(C(=O)N1CO[C@@]2(C(=O)OC)Cc3cc(Cl)ccc3C2=N1)c1ccc(OC(F)(F)F)cc1`, the result in [1], in [2], in assay [4], in assay [5], in assay [7] and in assay [16] was inactive. Also, the result in assay [17], in [18], in assay [9], in assay [10], in [11] and in assay [12] was inactive. Also, the result in assay [13] was inactive. Further, the half-maximal activity concentration (AC50) is 5.55 µM (active) in [6], 5.9 µM (active) in [8] and 6.07 µM (active) in assay [14].
In the case of `CCOP(=O)(OCC)Oc1nc(Cl)c(Cl)cc1Cl`, the outcome in assay [1], in assay [4], in assay [5], in [8], in assay [18] and in [9] was inactive. Besides, the call in assay [10], in assay [12], in assay [13] and in [14] was inactive. Besides, the half-maximal activity concentration (AC50) in assay [2] was 30.5 µM (active); in assay [6], 8.46 µM (active); in assay [7], 30.8 µM (active).
Take `CC(C)(C)C(=O)C(Oc1ccc(Cl)cc1)n1cncn1` (stereo not given): the result in assay [1], in [2], in assay [4], in [5], in assay [15] and in [6] was inactive. The compound was called inactive in assay [7], in [16], in [9], in assay [10], in assay [11] and in [12]. For the same compound, the outcome in [13] and in [14] was inactive. In addition, the AC50 in [19] is 50 µM (active); in assay [8], 19.9 µM (active).

These data come from PubChem BioAssay (EPA / NIEHS).
